The results in this text go back to PubChem BioAssay AID589 (National Center for Advancing Translational Sciences (NCATS), 2007).

Hit rate of the full screen: of about 59,000 compounds, about 6,200 (11%) were called active. Roughly 9% stayed inconclusive and do not appear here. Rule as the data show it: active = max dye-equivalent concentration above about 10 nM; inconclusive = mostly about 1.1 nM to 9.6 nM; inactive = weaker than that. For the sample, actives were picked, then their nearest neighbours and some compounds at random.

This test is described as follows: qHTS Assay for Spectroscopic Profiling in 4-MU Spectral Region. As to conditions: compound autofluorescence, 340/450 nm, 4-MU equivalents; hits give high values. The method in brief: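 Compounds in 100 mM Tris, pH 8.0, incubated 15 min at room temperature, then fluorescence read at 340 nm excitation/450 nm emission. Signal converted to 4-MU dye-equivalent concentration using an on-plate six-point 4-MU standard curve.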
(In qHTS, concentration-response curves come from the screen itself.)
Consider `CCOC(=O)N1CCN(Cc2oc(CO)cc(=O)c2O)CC1`, for which the max dye-equivalent concentration result is “inactive”. For `Fc1ccc2nc(N3CCCCC3)sc2c1`, the max dye-equivalent concentration result was “inactive”. In the case of `Cc1ccc(-c2noc(CCC(N)=O)n2)cc1`, the max dye-equivalent concentration result is “inactive”. Consider `Nc1nc(SCCOc2ccccc2)n[nH]1`, for which the max dye-equivalent concentration result was “inactive”. `CCC1=C/C(=C\c2ccc3c(c2)OCO3)C(=O)S1`: the max dye-equivalent concentration result was “inactive”. `O=C(CSc1n[nH]c(-c2cccnc2)n1)Nc1ccnc2ccccc12`: the max dye-equivalent concentration result is “inactive”. As to `COCCCn1c(CCC(=O)O)ccc1-c1ccc(F)cc1`, the max dye-equivalent concentration was 1600 nM (active).

On to `COc1cc2nc(N3CCN(C(=O)[C@@H]4CCCO4)CC3)nc(N)c2cc1OC`, for which the max dye-equivalent concentration is 890 nM (active).

For the compound `CCOC(=O)C1(C(F)(F)F)N=C(N(C)C)OC(N(C)C)=N1`, the max dye-equivalent concentration result is “inactive”. As to `CCOc1cccc(NC(=O)CC#N)c1`, the max dye-equivalent concentration entry was “inactive”. For `COCCN(C(=O)CCC(=O)Nc1ccccn1)C(C(=O)NCCC(C)C)c1ccc(OC)cc1` (stereo not drawn) the value was “inactive”.

As to `C=C(C)Cn1c(SCC(=O)NCc2ccco2)nc2sc3c(c2c1=O)CCC3`, the max dye-equivalent concentration result is “inactive”.

Regarding `Fc1ccc(-c2nnc(CSc3nnc(-c4ccc5c(c4)OCO5)o3)o2)cc1`, the max dye-equivalent concentration entry was “inactive”. For `Oc1c(CN2CCOCC2)ccc(CN2CCOCC2)c1O`, the max dye-equivalent concentration entry was “inactive”. In the case of `COc1ccccc1CNc1ncnc2ccc(-c3ccc4c(c3)OCO4)cc12`, the max dye-equivalent concentration entry was “inactive”. As for `CCOc1ccc(N=C2SC(C(=O)O)CC(=O)N2C)cc1` (stereo not drawn), the max dye-equivalent concentration entry was “inactive”. Regarding `O=C(c1csnn1)N1CCC2(CC1)CN(c1ncccn1)C2`, the max dye-equivalent concentration result was “inactive”. Next, `CC1CCc2c(sc(NC(=O)c3ccc(Cn4cc(Br)cn4)o3)c2C(N)=O)C1` (stereo not drawn): 100 nM (active).

Consider `O=C(c1cc(C(F)(F)F)cc(C(F)(F)F)c1)N1CCC[C@@]2(CCN(c3ccccn3)C2)C1`, for which the max dye-equivalent concentration entry was “inactive”.

For `COC(=O)c1c(NC(=O)c2cccs2)sc2c1CCCC2`, the max dye-equivalent concentration was 90 nM (active). With `Cc1ccccc1N1CC(c2nc3ccccc3[nH]2)CC1=O` (stereo not drawn), the max dye-equivalent concentration result was “inactive”. Regarding `Cc1ccc(C(=O)NC2CCN(C(=O)N3CCOCC3)CC2)cc1`, the max dye-equivalent concentration result is “inactive”. Next, `c1ccc(CNc2ncncc2-c2cccnc2)cc1`: “inactive”. `Cc1cccc2cc(CN(Cc3ccc4c(c3)OCO4)Cc3nnnn3C3CCCC3)c(=O)[nH]c12`: the max dye-equivalent concentration result was “inactive”.

For the compound `CCC(=O)Nc1ccccc1N1CCN(S(C)(=O)=O)CC1`, the max dye-equivalent concentration result is “inactive”. As to `CCOc1ccccc1NC(=O)CCN1CCN(S(=O)(=O)c2ccc(OC)cc2)CC1`, the max dye-equivalent concentration entry is “inactive”. Turning to `O=c1c(CCc2ccccc2)nc2cncnc2n1C1CC1`, the max dye-equivalent concentration result is “inactive”. `CCC(=O)Nc1ccc2c(c1)nc(CCN1CCN(C)CC1)n2C`: the max dye-equivalent concentration result was “inactive”.

In the case of `Fc1ccc2[nH]c3c(N4CCSCC4)ncnc3c2c1`, the max dye-equivalent concentration is 47 nM (active). For `Cc1cccc(NC(=O)C2CCCN2S(=O)(=O)c2ccc(F)cc2)c1C` (stereo not drawn) the value was “inactive”; for `COc1cccc(NC(=O)Cn2cnc3sc(C)c(S(=O)(=O)N4CCN(C)CC4)c3c2=O)c1`, “inactive”.

In the case of `CCOC(=O)N1CCN(S(=O)(=O)c2cc3c(cc2C)NC(=O)CO3)CC1`, the max dye-equivalent concentration entry was “inactive”. In the case of `CCN(CC)CCN1C(=O)C(=O)/C(=C(/O)c2ccc(OC)c(OC)c2)C1c1ccccn1` (stereo not drawn), the max dye-equivalent concentration was 33 nM (active). Take `CCOc1cc(CN2CCN(C(=O)CC(C)C)CC2)ccc1OC`: the max dye-equivalent concentration result was “inactive”. On to `Cc1nc2nc(SCC(=O)NCc3ccco3)nn2c(C)c1Cc1ccccc1`, for which the max dye-equivalent concentration result is “inactive”. In the case of `O=C(c1ccccc1)c1ccc(OC(=O)N2CCCC2)cc1`, the max dye-equivalent concentration result is “inactive”.

Consider `CCN(Cc1ccncc1)C(=O)c1cccc(S(=O)(=O)N2CCOCC2)c1`, for which the max dye-equivalent concentration result is “inactive”. For `C(=C\c1ccccc1)/CSc1nnc(-c2cccnc2)n1Cc1ccco1` the value was “inactive”; for `O=C(O)c1ccc(NC(=O)c2cccs2)cc1`, “inactive”. As for `CC1CC(C)CN(CC(=O)Nc2ccc(S(N)(=O)=O)cc2)C1` (stereo not drawn), the max dye-equivalent concentration result is “inactive”. For the compound `COc1ccc(-n2c(SCC(=O)NCc3cccs3)nnc2-c2ccoc2C)cc1`, the max dye-equivalent concentration was 23 nM (active). `COc1ccc(CNc2ncnc3ccc(-c4cccnc4)cc23)c(OC)c1`: the max dye-equivalent concentration result was “inactive”. Turning to `CCn1c(COc2ccccc2)nnc1SCC(=O)Nc1ccc2c(c1)OCCO2`, the max dye-equivalent concentration result is “inactive”. Turning to `CNC(=O)NCCN1CCCC1=O`, the max dye-equivalent concentration result was “inactive”.

Consider `c1ccc2sc(SCCSc3nc4ccccc4s3)nc2c1`, for which the max dye-equivalent concentration result is “inactive”. Next, `CCc1c(C)c2c(C)[nH]nc2oc1=O`: “inactive”; `Cc1cccc2nc(CNc3ccc(F)cc3)cn12`: “inactive”. In the case of `c1cncc(CNc2ccnc(-c3ccc4c(c3)OCO4)n2)c1`, the max dye-equivalent concentration was 14 nM (active). Take `CC(=O)c1cc(C#N)c(SCC(=O)C(C)(C)C)nc1C`: the max dye-equivalent concentration result was “inactive”. As for `Cc1ccc(OCC(=O)Nc2ccc(-c3nnc(-c4ccco4)o3)cc2)cc1`, the max dye-equivalent concentration entry was “inactive”. Regarding `COc1ccc(-n2c(C)nc3c(cnn3-c3ccccc3)c2=O)cc1`, the max dye-equivalent concentration entry is “inactive”. For the compound `COC(=O)c1ccc(C2NC(=O)NC(C)=C2C(=O)N(C)C)cc1` (stereo not drawn), the max dye-equivalent concentration result is “inactive”. As for `CCn1c(SCC(=O)Nc2cc(C)ccc2C)nnc1-c1cnccn1`, the max dye-equivalent concentration result was “inactive”. Consider `COc1ccc2c(CC(=O)Nc3nnc(C4CC4)s3)coc2c1`, for which the max dye-equivalent concentration was 11 nM (active). For `CC(C(=O)Nc1ccccc1-c1ccccc1)N1CCOCC1` (stereo not drawn), the max dye-equivalent concentration entry is “inactive”. On to `COc1ccccc1-c1nc(N2CCN(C)CC2)c2ccccc2n1`, for which the max dye-equivalent concentration entry was “inactive”. In the case of `COc1ccc(Oc2ncc3nc(-c4ccc(F)cc4)c(=O)n(C)c3n2)cc1`, the max dye-equivalent concentration entry is “inactive”. Next, `CC(C)(CSc1nncn1/N=C/c1ccco1)NS(=O)(=O)c1ccc(Cl)cc1`: “inactive”; `O=C(c1cccs1)N1CCCC(c2nc(-c3ccc(F)cc3)no2)C1` (stereo not drawn): “inactive”; `O=c1[nH][nH]c(=O)c2cc(N3CCCC3)ccc12`: 53 nM (active).

Consider `CC(C)Cn1c(N)c(C(=O)NCc2cccs2)c2nc3ccccc3nc21`, for which the max dye-equivalent concentration was 280 nM (active). As for `O=C(CNC(=O)c1ccc(Cl)cc1Cl)NCC(=O)Nc1ccccc1N1CCOCC1`, the max dye-equivalent concentration entry was “inactive”. Regarding `COc1ccccc1N1CCN(Cc2nnnn2CCc2ccccc2)CC1`, the max dye-equivalent concentration entry is “inactive”. For `Cc1ccc(C(c2nnnn2CS(=O)(=O)c2ccc(C)cc2)N2CCC(C(N)=O)CC2)cc1` (stereo not drawn) the value was “inactive”; for `CCc1cc(Br)ccc1NC(=O)C1CCCO1` (stereo not drawn), “inactive”. Next, `O=C1CCCC2=C1C(c1cccs1)n1nc(SCc3ccccc3)nc1N2` (stereo not drawn): 110 nM (active); `CSc1nsc(SC)c1NC(=O)OC1CCCCC1`: “inactive”. Turning to `CCCCCCn1c(CN2CCCC(C)C2)nc2c1c(=O)n(C)c(=O)n2C` (stereo not drawn), the max dye-equivalent concentration entry was “inactive”. Consider `Cn1c(SCc2c(F)cccc2Cl)nnc1-c1cnccn1`, for which the max dye-equivalent concentration is 17 nM (active). On to `COc1ccc(Cc2nnc(NC(=O)Cc3cccs3)s2)cc1`, for which the max dye-equivalent concentration result was “inactive”. Take `CC(=O)Nc1cccc(-c2cnc3ccccc3n2)c1`: the max dye-equivalent concentration entry is “inactive”. For `Cc1ccc(S(=O)(=O)NCc2nc3ccccc3c(=O)n2N)cc1` the value was “inactive”; for `CN1CCc2[nH]nc(-c3n[nH]c4c3CN(C)CC4)c2C1`, “inactive”; for `C[N+]1(CCN=C=NC2CCCCC2)CCOCC1`, “inactive”. In the case of `CCS(=O)(=O)NCCc1ccc(OC)c(OC)c1`, the max dye-equivalent concentration result is “inactive”. In the case of `Cc1onc(-c2ccccc2)c1C(=O)N1CCOCC1`, the max dye-equivalent concentration result was “inactive”.

Consider `CS(=O)(=O)N1CCC2(CC1)CN(Cc1cc(C(F)(F)F)cc(C(F)(F)F)c1)C2`, for which the max dye-equivalent concentration result was “inactive”. Regarding `N#C/C(=C1\CCCN1)c1nc(-c2ccccc2)cs1`, the max dye-equivalent concentration result is “inactive”. As to `Cc1ccc(-c2noc(CN3CCN(Cc4ccccc4)CC3)n2)cc1`, the max dye-equivalent concentration result is “inactive”. `COc1ccc(-c2ccc(-c3noc(-c4ccncc4)n3)c(OC)n2)cc1`: the max dye-equivalent concentration is 17 nM (active). As for `N#CC(C(N)=O)=C1CCC2(CC1)OCCCCO2`, the max dye-equivalent concentration entry was “inactive”. `O=C(COC(=O)CCC(=O)c1cccs1)NCc1ccco1`: the max dye-equivalent concentration result was “inactive”. For the compound `CC(=O)NC1=NC(=O)CS1`, the max dye-equivalent concentration entry is “inactive”. As to `CCCC(CCC(=O)OC)(C(=O)OCC)c1csc(N)n1` (stereo not drawn), the max dye-equivalent concentration entry is “inactive”. For `CSc1cccc(NC(=O)CSc2ccccc2)c1` the value was “inactive”; for `Cn1cccc1C(=O)N1CCC2(CC1)CN(c1cccc(-c3ccccc3)c1)C2`, “inactive”. Next, `COC(=O)c1ccc(Oc2nc(NC(C)C)nc(SC)n2)cc1`: “inactive”; `Cc1ccsc1C(=O)OCC(=O)c1cc2ccccc2o1`: “inactive”. Regarding `Cc1c(NC(=O)c2cccnc2)c(=O)n(-c2ccccc2)n1C`, the max dye-equivalent concentration entry was “inactive”. For `CC1CCc2c(sc3c2C2=NS(=O)(=O)CCN2C=N3)C1` (stereo not drawn) the value was 26 nM (active); for `O=C(O)C1CCN(S(=O)(=O)N2CCOCC2)CC1`, “inactive”. For `CC(=O)Nc1cccc2c1[n+]([O-])c(C)c(C)[n+]2[O-]`, the max dye-equivalent concentration entry is “inactive”.

As to `O=c1c(-c2cc(F)cc(F)c2)nc2cnc(Oc3ccccc3)nc2n1C[C@H]1CCCO1`, the max dye-equivalent concentration is 12 nM (active). Next, `CCOC(=O)C1(Cc2ccc(O)cc2)NC(c2ccccc2F)C2C(=O)N(C)C(=O)C21` (stereo not drawn): “inactive”; `CNc1cc(-c2c(C)noc2C)ncn1`: “inactive”; `Cc1nc(NC(=O)C23CCC(C)(C(=O)O2)C3(C)C)sc1C` (stereo not drawn): “inactive”. Regarding `COc1ccc(CCn2c(-c3ccco3)nc3nc4ccccc4nc32)cc1OC`, the max dye-equivalent concentration is 40 nM (active). Next, `CC(=O)c1cccc(S(=O)(=O)N2CCC(n3nnc4cc(F)ccc43)CC2)c1`: “inactive”. For the compound `O=c1c(-c2ccc(F)cc2)nc2cnc(N3CCOCC3)nc2n1-c1ccccc1`, the max dye-equivalent concentration was 23 nM (active). For `COC(=O)c1ccc(C2C3=C(Nc4nnnn42)c2ccccc2OC3)cc1` (stereo not drawn), the max dye-equivalent concentration was 59 nM (active). With `Cc1nc2c(c(=O)n1Cc1ccco1)c1nc3ccccc3nc1n2Cc1ccccc1`, the max dye-equivalent concentration was 93 nM (active). On to `Cn1c(=O)c2c(nc(N3CCCCCC3)n2CC(O)COc2ccc(Cl)cc2)n(C)c1=O` (stereo not drawn), for which the max dye-equivalent concentration is 38 nM (active).

On to `Cc1ccc(-c2c3c(=O)n(C)c(=O)n(C)c3cn2-n2cnnc2)cc1`, for which the max dye-equivalent concentration entry is “inactive”. Next, `COc1ccc2[nH]c(=O)c(CN(Cc3nnnn3CCc3ccccc3)CC3CCCO3)cc2c1` (stereo not drawn): 360 nM (active); `CCc1ccc(NC(=O)CSc2nc3ccccc3c(=O)n2CCN2CCOCC2)cc1`: “inactive”; `Cn1c2ccccc2c2c(C(=O)N3CCN(c4ccc(F)cc4)CC3)cn(C3CCCC3)c(=O)c21`: 16 nM (active). As for `CCOC(=O)N1CCN(C(=O)c2n[nH]c(=O)c3ccccc23)CC1`, the max dye-equivalent concentration result is “inactive”. With `COc1cc([C@H]2c3cc4c(cc3[C@@H](O[C@@H]3O[C@H]5CO[C@@H](C)O[C@]5(O)C[C@H]3O)[C@@H]3COC(=O)[C@H]23)OCO4)cc(OC)c1O`, the max dye-equivalent concentration entry is “inactive”.
